We go through 38 molecules from PMC13494018.

Values without a mark were called inactive. The rule behind the calls is not given here.

In this assay the target is VTCN1, Q7Z7D3.
Chain of VTCN1, Q7Z7D3 (Q7Z7D3 whole entry): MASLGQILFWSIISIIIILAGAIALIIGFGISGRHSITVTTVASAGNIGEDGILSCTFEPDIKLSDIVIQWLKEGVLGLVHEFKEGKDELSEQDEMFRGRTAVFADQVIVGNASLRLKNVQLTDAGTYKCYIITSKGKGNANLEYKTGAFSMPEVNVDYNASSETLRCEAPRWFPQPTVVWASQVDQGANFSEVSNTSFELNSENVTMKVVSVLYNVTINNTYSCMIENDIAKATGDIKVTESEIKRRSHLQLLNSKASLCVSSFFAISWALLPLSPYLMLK

B1: d4r2_design_ppi_53_dldesign_0_cycle1_af2pred (protein)
chain: EEAKARAEKAFARAKALKARAKELKAKGEELFANAPELGEESLKRGKVYKLQAEQYEARAEEAEALGKELAAA
On to B1, for which the “binding in a display sort” value was “not found”.

B2: d4r1_design_ppi_174_dldesign_0_cycle0_af2pred (protein)
chain: SMEEKEAAEKMKELNEIAYEEYERVVKEGTEEAAREAMRRIMEKAKEHPYKETALKYVEVTLKHLKEEVSPEAAKAAEEELKRELA
Turning to B2, the “binding in a display sort” value is “not found”.

B3: d4r2_design_ppi_27_dldesign_0_cycle0_af2pred (protein)
chain: SEEEKKKKEAEKKVEEAKKKLEEAKKFAKEGKKEEGAKKLEEVAKELDEKADEFFASGSEEYREAGAKLGSLSIRAKLYAEGLKAK
In the case of B3, the “binding in a display sort” value was “not found”.

B4: d4r1_design_ppi_171_dldesign_0_cycle1_af2pred (protein)
chain: MKEIEEAQKKYKEALEKLKEVGEEYYQAVLDAIKNKGIEEAVKTAEKLAKELEKEDPEKGKKAKEAAELLKEAKKLIEKVRKE
In the case of B4, the “binding in a display sort” value is “not found”.

B5: d4r1_design_ppi_310_dldesign_0_cycle0_af2pred (protein)
chain: MEAIEEMRKKKEEAIKEAEESNPEEGAKIMEEAMKEIQEIANKAIKSSSSEEAKKILEEHEKLVEELEKKKEELKKKAEEEKK
For the molecule B5, the “binding in a display sort” value is “not found”.

B6: d4r1_design_ppi_339_dldesign_0_cycle1_af2pred (protein)
chain: AEEAEKAAKEAEEKAKEAEELAKEAAKLHPTYAQAFELLAKAFKKAAELLKKDYKEGKKYFEELKESFERAKKALAIAKKEKAA
Regarding B6, the “binding in a display sort” value is “not found”.

B7: d4r2_design_ppi_363_dldesign_0_cycle0_af2pred (protein)
chain: SLEEAKKSQEELQKKSTEKWLETQIKEAEKKAKEFKSLGEEAKKKAEEILKEVEKAKASTPEEGLEHAAKAAKIIEEAEKKL
For B7, the “binding in a display sort” value is “not found”.

B8: d4r2_design_ppi_319_dldesign_0_cycle0_af2pred (protein)
chain: EEEEKESERLAEEARRAAEEARRRIREAAERSAEAAREALEEARRRMEELIKEAKKHKKAYAVAAGEAERVLHFGEAALARREAAE
Consider B8, for which the “binding in a display sort” value is “not found”.

B9: d4r2_design_ppi_226_dldesign_0_cycle0_af2pred (protein)
chain: SELEEEAKKVAEEARELAKEAEEAAEKILKEKNNLKEAGTLYAQSAQAKQAAEAVELNPEKAEEARERLKKAKERMKEAVKKAE
B9: the “binding in a display sort” value is “not found”.

B10: d4r2_design_ppi_327_dldesign_0_cycle0_af2pred (protein)
chain: SQEVIQAKGKIQAAKEQAEAMKEAIEKKPKSPEELERALERLKRLEEEAKEAAKKAGEEVKEEYEEAKKAIEEAKKAAEENRK
In the case of B10, the “binding in a display sort” value was “not found”.

B11: d4r1_design_ppi_425_dldesign_0_cycle1_af2pred (protein)
chain: AAEAAAAAEKAAAAAGEKAGKAAAEHVAAGAKAGTLPQAVQDVLEQTSELKYKGDEVAAKAAYEAAREAAKAARAAA
In the case of B11, the “binding in a display sort” value was “not found”.

B12: d4r2_design_ppi_27_dldesign_0_cycle1_af2pred (protein)
chain: GKEKEEKEKAEKIVEEAKKELEEAKEYGKKTTKEEGAEKLEEVAKKLKEKAEEFLATGKEEWKHAGAKLESLAIRAELYAKGLRRE
With B12, the “binding in a display sort” value was “not found”.

B13: d4r2_design_ppi_152_dldesign_0_cycle0_af2pred (protein)
chain: AAAAAEAEKAAAAATQKAEELAEKRGEEHGAEVGLKKYLENPEEAKKMGKEIYELGLKKYKELKKKEEEEK
Take B13: the “binding in a display sort” value is “not found”.

B14: d4r1_design_ppi_144_dldesign_0_cycle1_af2pred (protein)
chain: DEEVKKAAKEAKEAAKEAEKLAKKDKSLKPLAEQAKKAAKYAEYYTKINPTLALNAAKAAKKIYEEMKKLA
As to B14, the “binding in a display sort” value is “not found”.

B15: d4r1_design_ppi_352_dldesign_0_cycle0_af2pred (protein)
chain: AAAEQNAKNLKEAEKAKKEAEEAKKLAKEDVAKGAEKLTEAAKKLAEIYEKASPEIQPYVAKELQEVAKAAQEAIKAKLEKDAA
As for B15, the “binding in a display sort” value was “not found”.

B16: d4r2_design_ppi_271_dldesign_0_cycle0_af2pred (protein)
chain: MTKEELEKLKKEVEEAEKLAQEVLKIDKESGEEILKLVTKAKGYAEFAEDALELGSQKAAESFAKKAKEYVKKAEKLAKETLAKAA
For B16, the “binding in a display sort” value is “not found”.

B17: d4r2_design_ppi_49_dldesign_0_cycle0_af2pred (protein)
chain: GKIEELKKKLKEAEKKLEEAKEKLNKAKAEAESYRIRAEANKENKEKYLKKAEEIEKEEIEKAKKEIEEYEKEKKEAEKKLKEAKE
For the molecule B17, the “binding in a display sort” value is “not found”.

B18: d4r2_design_ppi_327_dldesign_0_cycle1_af2pred (protein)
chain: DETVIQAKATIESAKERAEHIKKAIKEKPKTKEELKKAKKILEELEKKAEEAYKKAGEAVKEEYEKAKKAIKEAKKEAEKNLK
B18: the “binding in a display sort” value was “not found”.

B19: d4r2_design_ppi_24_dldesign_0_cycle1_af2pred (protein)
chain: SMEKEKEEELKNYAKQVAGKAFTYSDQLKEVAEKTGLEELKEKAEELEKLGKEALENPEKAKEYEAKAKEVFKEGRELYKKAK
For B19, the “binding in a display sort” value is “not found”.

B20: d4r2_design_ppi_335_dldesign_0_cycle0_af2pred (protein)
chain: SKVTEDQDKIIELSNKAVEKAEKALEAAKKDKEEAKKYLEEAEKLVEEAEKLAKESGSKAGRAIARNTKEYLEKKKKEIEELL
Regarding B20, the “binding in a display sort” value was “not found”.

B21: d4r2_design_ppi_363_dldesign_0_cycle1_af2pred (protein)
chain: GLAEAEKKQKELEEKSTKEYIEKVIKESKKKAKELKKKGEEAKKYAEKIEAEVEKAEKATLDEAIEYTSKARKLVEEAEKKL
Turning to B21, the “binding in a display sort” value was “not found”.

B22: d4r2_design_ppi_190_dldesign_0_cycle1_af2pred (protein)
chain: MEVEKTAKEAVEAVKAKSPKAAPKMEEAKKAAIEAAKLGKKEEALELLTKAKKAAEAGNVAEAIAYANEAIWLGEKLKK
For B22, the “binding in a display sort” value is “not found”.

B23: d4r2_design_ppi_34_dldesign_0_cycle0_af2pred (protein)
chain: SGAGQAKMERNAALSSLRAAKANPALAEIAAEDAIEAAKRALAVPEASPEVKEEAERVRKEAEAVGAAAKAAKAA
On to B23, for which the “binding in a display sort” value is “not found”.

B24: d4r2_design_ppi_407_dldesign_0_cycle0_af2pred (protein)
chain: MEEKKNKAKQFAFSEFMKAAAAAPPELRPKIEEAMDKTLEALDESFDKAIKVAEEVAKLPIAKKYAEKAKKFIEEQKK
For the molecule B24, the “binding in a display sort” value was “not found”.

B25: d4r1_design_ppi_339_dldesign_0_cycle0_af2pred (protein)
chain: SEKAEKAAKEAEEEAKKAKELAKEAAKLSPSYAAAFKKLAEAFKKAAKLLKEDYEKGLKEFKELKKSFELAKKAAAKAKAAAAA
In the case of B25, the “binding in a display sort” value was “not found”.

B26: d4r2_design_ppi_310_dldesign_0_cycle1_af2pred (protein)
chain: AVEKALKIIEETEKEAKEAFEKNPETGLAIAKATYRTAEHLGSKLNKEDAEKLKKKGKEYLEEFEKRYKEKKKELEE
Consider B26, for which the “binding in a display sort” value was “not found”.

B27: d4r1_design_ppi_219_dldesign_0_cycle1_af2pred (protein)
chain: AAEAEEYRKKAAEYIQELQELKTEIKATGTEEQAKKADEIWEEYKKKVKEAKEKYKDGTDLELAKALYKIAKENYEKLKELKE
For the molecule B27, the “binding in a display sort” value is “not found”.

B28: d4r1_design_ppi_171_dldesign_0_cycle0_af2pred (protein)
chain: MEKIEEANKLLKKALELLKEVGEEYYKKVMEAIKTEGIDAAVEKAKEIAKELKKKDKEKGKIAEEAYKNLEKAKELIKEIYEE
For B28, the “binding in a display sort” value is “not found”.

B29: d4r2_design_ppi_0_dldesign_0_cycle1_af2pred (protein)
chain: VAKELAKKFQKAIEALFEASTIEEVPEARAKVKEARKIAREGVENPETAKEKLEEGVKLVEKKAKEMEEKKKKEEEEKLK
On to B29, for which the “binding in a display sort” value was “not found”.

B30: d4r2_design_ppi_171_dldesign_0_cycle1_af2pred (protein)
chain: ANEAEAEKYYAEGEQKMILGDTAYEMGKKKGPIFYKIAAEEYKEAAELYKEAAKLASPEKAKEYKEKAKEAEEKSKEAKKKGEE
Take B30: the “binding in a display sort” value was “not found”.

B31: d4r2_design_ppi_159_dldesign_0_cycle1_af2pred (protein)
chain: ELEEEAKKAKEVAEKLKKFNLESRLEADEIEAKSKAALREGKENNEEAKKEGLKKVKEQLKKAEELLKKL
In the case of B31, the “binding in a display sort” value is “not found”.

B32: d4r2_design_ppi_335_dldesign_0_cycle1_af2pred (protein)
chain: GAVTEALDKVLELSEKAIELAEKALKAAKEDKEEAKKYLEKAREKVKEAEKLAKESGSKAGKSIARNTKEYVEKKEKEIKEII
In the case of B32, the “binding in a display sort” value was “not found”.

B33: d4r2_design_ppi_48_dldesign_0_cycle1_af2pred (protein)
chain: DFTAKAAAQAKKYKAEAKANAADPEKVGEVLAKALKAANEAKEAGNPAAAAALKAAADEILKINRESLLKEET
As for B33, the “binding in a display sort” value is “not found”.

B34: d4r2_design_ppi_226_dldesign_0_cycle1_af2pred (protein)
chain: MELEKKAKEVAKEAKEKAEEAEKAAEEILKKKKAIKEAGTLYSASERFKQVAEAAELDPSKAEEGRKVMERLKERAEKAVKEAE
In the case of B34, the “binding in a display sort” value was “not found”.

B35: d4r2_design_ppi_339_dldesign_0_cycle1_af2pred (protein)
chain: GESTEKAKKIYEEIKKKAEEYKKKAKEAAELLVEKGEEGGKKLKEIEEEAAKELPEVSFQVKAYINTLKEEAEKRRKEKEA
With B35, the “binding in a display sort” value is “not found”.

B36: d4r2_design_ppi_295_dldesign_0_cycle1_af2pred (protein)
chain: MAEEAAKAVKNRAERLAKEFPEAAPVMKAVAEEAKKKLEEAKGKSPTEIANVAQDYQAEATAKYAEVKRETEKKLAA
Turning to B36, the “binding in a display sort” value is “not found”.

B37: d4r2_design_ppi_24_dldesign_0_cycle0_af2pred (protein)
chain: KKEEEEKEKLKNFAKQASGKAEALSDQLKDVAEKTGSEELKEKAKKLEELGKEAEKNPELGKKKEEEAKKVHKEGKEYYKAKK
B37: the “binding in a display sort” value is “not found”.

B38: d4r2_design_ppi_378_dldesign_0_cycle0_af2pred (protein)
chain: MEEERQKKAEEELKKAKEAVEEGIKYAKEGNIMEANAKLSEARVHAEKAKKLDPETGKEIEKLVEEARKKIKEIAEK
B38: the “binding in a display sort” value was “not found”.
